Sampled rows, rich in hits. Any-hit rate of the full collection: about 12%.
G9a inh = blocks human histone lysine methyltransferase G9a; G9a H3K9 monomethylation, AlphaScreen, 2 h; Q96KQ7; Potency, µM (highest dose often 102 µM), hits mostly inhibitors; 350,000 compounds, 8.8% hits; AID 504332; further: nearly all actives have a fitted effect of over 75% in size
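Methyltransferase reactions run at room temperature for 2 h (20 nM enzyme, 500 nM biotin-H3K9 peptide, 20 uM SAM) after a 15 min compound preincubation; product detected by AlphaScreen beads and anti-H3K9me1 antibody.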
PLK1 PBD block = blocks phosphopeptide binding to human PLK1 polo-box domain; P53350; Plk1 PBD binding of FITC phosphopeptide, fluorescence polarization; Potency, µM, usual class: inhibitors; 360,000 compounds, 2.8% hits; further: series mostly up to about 57 µM; nearly all actives have a fitted effect of over 65% in size
Target sequence (P53350 whole entry, looked up, the tested form may be a part): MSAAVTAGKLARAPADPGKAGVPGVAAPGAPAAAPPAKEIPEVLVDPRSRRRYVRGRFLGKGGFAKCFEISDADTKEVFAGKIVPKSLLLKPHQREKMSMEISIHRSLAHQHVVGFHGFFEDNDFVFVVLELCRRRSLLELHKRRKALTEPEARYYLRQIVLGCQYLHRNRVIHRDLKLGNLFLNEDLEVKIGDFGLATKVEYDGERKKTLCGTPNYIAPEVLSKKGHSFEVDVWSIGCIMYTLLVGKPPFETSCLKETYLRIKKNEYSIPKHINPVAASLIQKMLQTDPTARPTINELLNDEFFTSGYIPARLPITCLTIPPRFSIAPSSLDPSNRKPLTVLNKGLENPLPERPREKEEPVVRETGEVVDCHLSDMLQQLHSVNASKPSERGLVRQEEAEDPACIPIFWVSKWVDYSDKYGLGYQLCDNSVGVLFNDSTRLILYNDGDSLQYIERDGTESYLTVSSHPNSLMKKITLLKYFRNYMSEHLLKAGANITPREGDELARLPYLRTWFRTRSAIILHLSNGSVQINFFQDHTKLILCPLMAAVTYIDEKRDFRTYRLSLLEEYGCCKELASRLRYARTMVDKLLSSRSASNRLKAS
JMJD2A Tudor = blocks the human JMJD2A Tudor domain; Potency, µM (highest dose often 114 µM), usual class: inhibitors; AlphaScreen JMJD2A-Tudor / H3K4me3 peptide binding; 390,000 compounds, 4.4% hits; O75164; further: nearly all actives have a fitted effect of over 50% in size
Sfp PPTase inh = Sfp phosphopantetheinyl transferase inhibition | 310,000 compounds, 3.5% hits | AID 1490 | Potency, µM, usual class: inhibitors | Biochemical Sfp PPTase activity, qHTS;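 further: the enzyme is Sfp with the accession as filed and its product quenches rhodamine fluorescence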
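Step 1, compound plus 15 nM Sfp-PPTase, 15 min, room temperature. Step 2, add rhodamine-CoA (5 uM) and BHQ-2-YbbR (12.5 uM). Step 3, read 525/598 nm fluorescence at 0 and 30 min.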
HP1b chromo inh = inhibitors of HP1-beta chromodomain binding to methylated histone tails | AlphaScreen HP1-beta / biotin-H3K9me3 peptide binding | Potency, µM (highest dose often 114 µM), most hits filed as inhibitors | 390,000 compounds, 0.56% hits; further: nearly all actives have a fitted effect of over 70% in size
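Compound inhibition of the preformed complex between 50 nM HP1-beta and 50 nM biotinylated H3K9me3 peptide was read by AlphaScreen. Buffer was PBS pH 7.4 with 0.01% Tween-20. Incubations ran 30 min at room temperature, with 10 ug/mL donor/acceptor beads.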
BAZ2B inh = blocks human BAZ2B; 360,000 compounds, 4.4% hits; Potency, µM (titrated, usually from 114 µM), most hits filed as inhibitors; AID 504333; Q9UIF8; AlphaScreen BAZ2B-H3K14Ac peptide displacement; further: nearly all actives have a fitted effect of over 60% in size
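Inhibition is scored as reduced AlphaScreen emission. The BAZ2B/b-H3(5-23)K14Ac complex (50 nM each) in PBS pH 7.4, 0.01% Tween-20 meets compound (up to 110 uM) for 30 min at RT before bead addition.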
Hits are given with their value; . = inactive; ? = inconclusive; / = no result given; ! = not active in a repeat; [ ] = remark or other dose. The call rests on the fitted dose curve; in most records, active means well fitted curve in the direction sought with a large enough effect; inconclusive means small, poorly fitted or top-dose-only effect, or another doubt; inactive means no such curve, though single readings can be large; an effect the other way counts as inactive or inconclusive.

SMILES | G9a inh | PLK1 PBD block | JMJD2A Tudor | Sfp PPTase inh | HP1b chromo inh | BAZ2B inh
CC(OC(=O)c1ccc(-c2ccc(O)cc2)cc1)C(=O)NC1CCCCC1C (stereo not given) | .[0.501 µM] | . | . | / | . | .
C#CCOCCOCCOCCNc1nc(N2CCN(C(=O)Cn3cc(CCO)nn3)CC2)nc(N2CCN(C(=O)[C@H](Cc3ccc(O)cc3)n3cc(CCO)nn3)CC2)n1 | / | . | . | / | . | /
CN(C)c1ccc(/C=N/Nc2nncc3ccccc23)cc1 | 28.2µM | . | . | . | . | .
CC1(C)S[C@@H]2[C@H](NC(=O)COc3ccccc3)C(=O)N2[C@H]1C(=O)O (tested in a mixture with another compound) | .[21.5 µM] | / | / | . | / | /
CC(C)(C)C1CCC(=NNc2ccc(S(N)(=O)=O)cc2[N+](=O)[O-])CC1 (stereo not given) | 25.1µM | . | ? | . | . | ?
N#Cc1ccc(/C=C/C(=O)c2cccnc2)cc1 | 25.1µM | ? | . | 50.1µM | . | /
COc1ccc(C(=O)Sc2nncc3ccccc23)cc1 | 22.4µM | ? | ? | 50.1µM | . | 70.8µM
Cc1cc2c(s1)c1cnn(Cc3cc(F)cc(F)c3F)c(=O)c1n2C | / | / | . | / | / | /
COc1ccc(CN(Cc2ccccc2)C(=O)c2ccncc2)cc1COc1ccc(NC(C)=O)cc1 | / | / | ? | / | . | /
CCN(CCCNC(=O)CN1N=C(c2ccccc2)CCC1=O)c1ccccc1 | 11.2µM | / | ? | / | . | .
O=C(NCCc1nc2ccccc2[nH]1)/C(=C/c1ccco1)NC(=O)c1ccc(Br)cc1 | 71µM | . | . | ? | . | .
CC(C)SC1=NC(C)(C)C=C(/C=C/c2c(Cl)cccc2Cl)N1 | 45µM | . | . | . | . | .
COc1ccc(CC(=O)NCc2n[nH]c(=S)n2-c2cccc(C)c2)cc1 | 11µM | . | 7.9µM | . | . | .
CC(=O)C1=CCC(c2cccc(Cl)c2)N(S(=O)(=O)c2ccc(C)cc2)C1 (stereo not given) | / | . | / | / | / | /
COc1ccc(F)cc1S(=O)(=O)N1CCCN(S(=O)(=O)c2cc(F)ccc2OC)CC1 | .[12.7 µM] | 27µM | .[11.4 µM] | . | . | .
COc1ccc(/C(C)=N/Nc2ccccc2Cl)c(O)c1 | 1µM | . | ? | ? | . | ?
Brc1ccc(-c2noc3c2-c2nc(C4CCCCC4)sc2CC3)cc1 | / | . | . | / | . | /
CC(NC(=O)CN1CCN(c2ccccc2F)CC1)c1ccccc1 (stereo not given) | . | . | . | . | . | .
COc1ccc(NC(=O)COC(=O)Cc2ccccc2[N+](=O)[O-])cc1OC | . | . | . | . | . | .
NS(=O)(=O)c1ccc(CCNC(=O)c2cc(S(=O)(=O)N3CCCCC3)ccc2Cl)cc1 | / | . | / | / | / | /
O=C(O)c1[nH]c2ccccc2c1C(c1ccccc1)c1c(C(=O)O)[nH]c2ccccc12 | . | 26.7µM | . | . | . | .
Cc1ccc(-n2c(SCC(=O)OC(C)C)nnc2-c2ccccn2)cc1 | . | . | 50µM | . | . | 50µM
CCCN(CC(=O)Nc1ccccc1OC)C(=O)Cc1ccc2c(c1)CCC2 | ? | 21µM | . | / | . | .
COc1ccccc1NC(=O)c1ccc(NC(=O)COC(=O)C2(C)CC2(Cl)Cl)cc1 (stereo not given) | . | 21µM | 79µM | . | . | .
Nc1[nH]c2cc([N+](=O)[O-])ccc2c1-c1ccccn1 | 45µM | . | ? | . | ? | 28µM
SMILES | G9a inh | PLK1 PBD block | JMJD2A Tudor | Sfp PPTase inh | HP1b chromo inh | BAZ2B inh
O=C(O)COCC(=O)NCc1csc2ccccc12 | 50.1µM | . | . | . | . | .
COc1ncnc2c1ncn2CCCNCc1ccc(C)o1 | / | . | / | / | / | /
C#CCOCCOCCOCCNc1nc(N2CCN(C(=O)[C@H](CCC(=O)O)n3cc(C(N)Cc4ccc(O)cc4)nn3)CC2)nc(N2CCN(C(=O)[C@H](CCC(=O)O)n3cc(C(N)CC(C)C)nn3)CC2)n1 (stereo not given in full) | ? | . | 32µM | . | . | 50µM
COc1ccc(N2CCN(C(=O)CSc3n[nH]c(-c4ccccc4)n3)CC2)cc1 | 15.8µM | / | . | / | . | .
CCc1ccc(/C=C2\SC(=S)N(CCCC(=O)N3CCCC3)C2=O)cc1 | / | . | / | / | / | /
COc1ccc(CNC(=O)Cc2c(C)c3c(cc(C)c4c(C)c(C)oc43)oc2=O)cc1OC | . | / | . | / | . | .

Compound activity: PubChem BioAssay, National Center for Advancing Translational Sciences (NCATS)
